# Laboratory results taken from ChEMBL document CHEMBL1201862, “PubChem BioAssay data set” (2004).
# The whole screen tested about 57,000 sequences, of which about 3,500 (6.1%) were called active. This is one part of a sample in which actives are shown more often than they occur. No stated cut-off is given here; in the data, active = GI50 up to about 1.1 µM and inactive = higher. Results with a measured potency or affinity are listed apart.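 Exposure lasted 48 hours, with cells grown in 96-well plates and compounds tested at five concentrations. At the GI50, growth is halved.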
# System: 786-0
# Assay: NCI tumour cell line growth inhibition, 48 h
row,Substance,GI50
1,"[Bis(aminomethyl)tetramethylenesilane]dichloropaltinum(II), CHEMBL2146205",5.78 µM
2,"[Bis(aminomethyl)diethylsilane]tetrachloroplatinum(IV), CHEMBL2146203",2.18 µM
3,"[Bis(aminomethyl)tetramethylenesilane]tetrachloropaltinum(IV), CHEMBL2146189",3.1 µM
4,"CISPLATIN, CHEMBL11359",1.1 µM
5,"[Bis(aminomethyl)ethylmethylsilane]tetrachloroplatinum(IV), CHEMBL2146192",1.34 µM
6,"[Bis(aminomethyl)dimethylsilane]dichloroplatinum (II), CHEMBL2146201",6.14 µM
7,"[Bis(aminomethyl)pentamethylenesilane]dichloropaltinum(II), CHEMBL2146202",0.916 µM
8,"[Bis(aminomethyl)pentamethylenesilane]tetrachloropaltinum(IV), CHEMBL2146204",1.22 µM
9,"[Bis(aminomethyl)dimethylsilane]tetrachloroplatinum(IV), CHEMBL2146190",2.12 µM
10,"mu-(1,7-nanodiamine-N,N')bis-(cis-aminedichloroplatimum (II)), CHEMBL2146215",8.73 µM
11,"cis-Bis[[(trimethylsilyl)methyl]amino]tetrachloroplatinum(IV), CHEMBL2146191",5.71 µM
